Potency and activity change, negative = inhibition data for 67 compounds are collected here from PubChem BioAssay AID651820 (National Center for Advancing Translational Sciences (NCATS), 2012).

SMILES strings stand for the structures. Hit rate of the full screen: of about 340,000 compounds, about 12,000 (3.5%) were called active. Entries that show only a call come without a potency. Not shown: some 18% with an inconclusive outcome. The call rests on the fitted dose curve; in most records, active means well fitted inhibition curve with a large enough effect; inconclusive means small, poorly fitted or top-dose-only effect, or another doubt; inactive means no such curve, though single readings can be large or run the other way. The full list was thinned out, with actives kept by preference.
Potency means the concentration at half of the fitted maximal effect.

This assay can be described thus: qHTS Assay for Inhibitors of Hepatitis C Virus (HCV). Conditions: Huh7.5.1 HCVcc-Cre infection, luciferase reporter, 44 h; series mostly up to 41.8 µM. In short, it runs like this: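 Infectious HCVcc-Cre (~0.5 moi) was added to cells just after compound, with cells seeded 4 h earlier at 1,000 per well. Luciferase activity after 44 h culture reported infection; substrate was incubated 15 min at room temperature before reading.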
(In general: Quantitative high-throughput screening tests each substance at several concentrations.)
Take `CCOC(=O)CSc1nc2ccc(C)cc2[nH]1`: the Potency entry is “inactive”.
`O=[N+]([O-])c1ccc(N=NNc2ccc([N+](=O)[O-])cc2)cc1`: the Potency result was “inactive”.
`COc1cccc(CNc2nc(C(F)(F)F)nc3ccccc23)c1`: the Potency is 5.62 µM (active).
Take `CC(C)(Oc1ccc(Cl)cc1)C(=O)OCC(=O)NCCc1ccc(S(N)(=O)=O)cc1`: the Potency entry is “inactive”.
In the case of `Cc1cnc(NC(=O)c2ccccn2)s1`, the Potency was 10 µM (active).
With `CCN(Cc1ccccc1)S(=O)(=O)c1cc2c3c(c1)CCN3C(=O)CC2`, the Potency entry was “inactive”.
On the same count and under the same terms, under `CCC(C)n1c(-c2cc(OC)c(OC)c(OC)c2)nc2nc3ccccc3nc21` (configuration not stated) stands 15.8 µM (active).
Consider `Cc1ccc(Cn2c(NC(=O)c3ccco3)nc3ccccc32)cc1`, for which the Potency entry was “inactive”.
`CCN1CCC(O)(/C=C/c2ccc(C)cc2)C(C(=O)/C=C/c2ccc(C)cc2)C1` (configuration not stated): the Potency was 14.1 µM (active).
Regarding `CCN1C[C@@H]2[C@@H]3C(=O)N(C)C(=O)[C@@H]3[C@](C)(C1=O)N2C(=O)c1ccccc1`, the Potency entry was “inactive”.
Consider `O=[N+]([O-])c1ccc(N2CCSCC2)cc1O`, for which the Potency result is “inactive”.
In the case of `CC(Nc1nc(N2CCCC2)nc2ccccc12)c1ccccc1` (configuration not stated), the Potency is 10 µM (active).
As for `CN(c1ccccc1)S(=O)(=O)c1ccc(C(=O)NCCc2ccccc2)cc1`, the Potency entry was “inactive”.
With `Cc1sc2c(c1C)c(=O)n(-c1ccccc1)c(=O)n2CC(=O)NCC1CCCO1` (configuration not stated), the Potency entry was “inactive”.
With `Clc1cccc(-c2nc(NCC3CCCO3)c3ccccc3n2)c1` (configuration not stated), the Potency result is “inactive”.
On the same count and under the same terms, under `Cc1ccc(S(=O)(=O)N2CCN(C)CC2)cc1` stands “inactive”.
Regarding `c1coc(CNc2ncnc3ccccc23)c1`, the Potency was 3.55 µM (active).
As for `CCOC(=O)c1c(NC(=O)CSc2nnc(CN3CCOCC3)n2C)sc2c1CCCC2`, the Potency was 22.4 µM (active).
With `Cc1cc2c(cc1C)NC1(C[C@H]3CCC(=O)N4CC[C@@H](C1)[C@@H]34)C(=NC(C)(C)CC(C)(C)C)N2` (some centres not stated), the Potency result is “inactive”.
On to `Cc1ccc(S(=O)(=O)N2CCC(C(=O)OCC(=O)N(C)c3ccccc3)CC2)cc1C`, for which the Potency entry is “inactive”.
In the case of `Cc1ccc(C)c(N2CCN(C(=O)CCc3nc4ccccc4[nH]3)CC2)c1`, the activity change, negative = inhibition was 3.71% [at 8.37 µM] (inactive).
In the case of `COc1ccc(-c2c(C)cc3oc(=O)cc(-c4ccccc4)c3c2C)cc1C=O`, the Potency result is “inactive”.
For the compound `COc1cccc(CC2(CO)CCCN(Cc3ccc(OC(F)F)cc3)C2)c1` (configuration not stated), the Potency result is “inactive”.
As for `Cc1cc(NC(=O)CSc2nc3ccccc3n2CC(C)C)no1`, the Potency result is “inactive”.
As for `COc1ccc(NC(=O)c2cccc(Cl)c2)c[n+]1[O-]`, the Potency is 3.16 µM (active).
On the same count and under the same terms, under `NC(CSC1(c2ccccc2)c2ccccc2-c2ccccc21)C(=O)O` (configuration not stated) stands “inactive”.
Consider `C=CCNc1scc(-c2ccccc2)[n+]1CC=C`, for which the Potency entry is “inactive”.
On the same count and under the same terms, under `O=C(Nc1nnc(-c2ccccc2)o1)c1cc(-c2cccs2)nc2ccccc12` stands “inactive”; under `O=C(CCc1ccc(S(=O)(=O)N2CCOCC2)cc1)OCC(=O)c1ccc(Br)cc1`, “inactive”; under `CCOc1ccc2nc(NC(=O)CSc3nc4c(c(=O)n(C)c(=O)n4C)n3CC)sc2c1`, 3.98 µM (active).
Consider `O=C(Cn1cnc2c(OCc3ccccc3)ncnc21)NCCCn1ccnc1`, for which the Potency result is “inactive”.
As for `CCOc1ccccc1Nc1nnc(SCC(=O)NCC2CCCO2)s1` (configuration not stated), the Potency result was “inactive”.
Take `CCCCCCSc1ccc(-c2nc3ccc(Cl)cn3c2NCc2ccccc2)cc1`: the Potency entry is “inactive”.
Turning to `Cc1occc1-c1nnc(SCC(=O)NC2(C#N)CCCC2)n1C`, the Potency result was “inactive”.
With `O=C(CNC(=O)c1ccc(F)cc1)c1ccccc1`, the Potency entry is “inactive”.
Turning to `CCOCCCNc1nc(-c2ccccc2)nc2ccccc12`, the Potency result is “inactive”.
Same read-out and setting: next, `N=C1C(c2nc3ccccc3[nH]2)=C(O)CN1NC(=O)c1c[nH]c2ccccc12`: “inactive”.
Take `O=C(O)c1ccc(Cn2cnc3c(=S)nc[nH]c32)cc1`: the Potency result is “inactive”.
Consider `O=C(/C=C/NNC(=O)c1cccc(Br)c1)c1ccccc1`, for which the Potency is 10 µM (active).
As for `CN(C)S(=O)(=O)c1ccc(C(=O)NCC(C)(C)N2CCOCC2)cc1`, the Potency entry is “inactive”.
With `C#CC(C)(C)NC(=O)CSc1nc2c(c(=O)n(C)c(=O)n2C)n1CCCC`, the Potency result was “inactive”.
Consider `COc1ccc(C(=O)Nc2cccc(/C=C(/CCC(=O)O)c3nc4ccccc4s3)c2)cc1`, for which the Potency result is “inactive”.
With `CCOC(=O)[C@H]1[C@H]2COc3ccc(OC)cc3[C@@H]2N2C(=O)c3ccc(F)cc3NC(=O)[C@@]12C`, the Potency result was “inactive”.
Consider `CCc1nc2ccccc2c(C(=O)NCc2ccc(OC)cc2)c1C`, for which the Potency entry is “inactive”.
Consider `Cc1noc(C)c1C(=O)OC(C)C(=O)Nc1ccc2c(c1)OCO2` (configuration not stated), for which the Potency result is “inactive”.
Regarding `CC(OC(=O)c1ccccc1NCCO)C(=O)Nc1ccnn1C(C)C` (configuration not stated), the Potency result is “inactive”.
For `CCOCCCNCc1cc(Br)ccc1OCC`, the Potency result was “inactive”.
With `COc1c(C)cc(C(=O)C2CCCN(S(=O)(=O)c3c(C)noc3C)C2)cc1C` (configuration not stated), the Potency is 10 µM (active).
In the case of `CC[C@]12c3[nH]c4cc(CCC(=O)N(C)C)ccc4c3CCN1C(=O)[C@@H](CC(=O)NCc1ccco1)C[C@@H]2C(=O)N1CCN(C(=O)c2ccco2)CC1`, the activity change, negative = inhibition is -1.33% [at 8.37 µM] (inactive).
Consider `O=C(c1ccc(Cl)c(S(=O)(=O)N2CCCCCC2)c1)N1CCN(c2ccc(O)cc2)CC1`, for which the Potency entry was “inactive”.
Take `CCn1nc(C(=O)NNC(=O)C2CSC3(C)CCC(=O)N23)c2ccccc2c1=O` (configuration not stated): the Potency result is “inactive”.
For the compound `CCOc1ccc(CCNC(=O)COC(=O)c2c(OC)cccc2OC)cc1OCC`, the Potency result was “inactive”.
Consider `CCOC(=O)c1cc(=O)c2ccc(OCc3ccccc3)cc2o1`, for which the Potency result was “inactive”.
Regarding `Cc1ccc(C(CC(=O)O)Nc2nc(N3CCCCC3)nc(N3CCCCC3)n2)cc1` (configuration not stated), the Potency result was “inactive”.
Take `COc1ccc(OC)c(NC(=O)COC(=O)Cc2ccsc2)c1`: the Potency entry was “inactive”.
On to `Cc1ccc(NC(=O)Cn2cnc3c(OCc4ccccc4)ncnc32)cc1C`, for which the Potency result was “inactive”.
In the case of `COCC(C)NCc1cc(Br)ccc1OC` (configuration not stated), the Potency entry was “inactive”.
In the case of `Nc1ccc(Oc2ccc(Cl)cc2)cc1`, the Potency is 7.94 µM (active).
Consider `CN(Cc1cccs1)C(=O)CN1C(=O)c2ccccc2S1(=O)=O`, for which the Potency entry was “inactive”.
The same measure, in the same setting: next, `O=C(NN=Cc1ccc(N2CCOCC2)cc1)c1cc2ccccc2cc1O`: “inactive”; `O=C(Cc1ccccc1)n1nc(-c2ccccc2)nc1NCc1ccco1`: “inactive”; `CC(CN1CCOCC1)c1ccccc1` (configuration not stated): “inactive”.
On to `COc1ccc([C@@H]2[C@@H]3C(=O)N(C(C)(C)C)C(=O)[C@@H]3[C@]3(Cc4ccccc4)C(=O)N(c4cccc(Br)c4)C(=O)N23)cc1`, for which the Potency entry is “inactive”.
On to `CC(=O)Nc1ccc(-c2csc(NC=C3C(=O)OC(C)(C)OC3=O)n2)cc1`, for which the Potency entry is “inactive”.
For the compound `CCOC(=O)C1=C(C)N(C[C@@H]2CC[C@@H](Cc3ccc(-c4ccccc4)cc3)O2)C(=O)NC1c1ccc([N+](=O)[O-])cc1` (some centres not stated), the Potency was 11.2 µM (active).
For `CCOc1ccc(C(=O)Nc2ccc(S(=O)(=O)Nc3cc(C)on3)cc2)cc1`, the Potency was 1.12 µM (active).
Still for that read-out and setting: next, `c1ccc(-c2oc3ncnc(N4CCOCC4)c3c2-c2ccccc2)cc1`: “inactive”.
